Results on 70 compounds are retold here after PubChem BioAssay AID2553 (Johns Hopkins Ion Channel Center, 2010).

The campaign covered roughly 310,000 compounds. About 3,300 (1.1%) were called active.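 The calls were made as follows: active = B-score under library mean minus 3 SD, initial fluorescence not abnormally high, positive integrated signal ratio; inactive = the rest.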 The sample as a whole holds a higher share of actives than the screen did.

Chain of Short transient receptor potential channel 6 (Mus musculus) (Q61143 whole entry, looked up): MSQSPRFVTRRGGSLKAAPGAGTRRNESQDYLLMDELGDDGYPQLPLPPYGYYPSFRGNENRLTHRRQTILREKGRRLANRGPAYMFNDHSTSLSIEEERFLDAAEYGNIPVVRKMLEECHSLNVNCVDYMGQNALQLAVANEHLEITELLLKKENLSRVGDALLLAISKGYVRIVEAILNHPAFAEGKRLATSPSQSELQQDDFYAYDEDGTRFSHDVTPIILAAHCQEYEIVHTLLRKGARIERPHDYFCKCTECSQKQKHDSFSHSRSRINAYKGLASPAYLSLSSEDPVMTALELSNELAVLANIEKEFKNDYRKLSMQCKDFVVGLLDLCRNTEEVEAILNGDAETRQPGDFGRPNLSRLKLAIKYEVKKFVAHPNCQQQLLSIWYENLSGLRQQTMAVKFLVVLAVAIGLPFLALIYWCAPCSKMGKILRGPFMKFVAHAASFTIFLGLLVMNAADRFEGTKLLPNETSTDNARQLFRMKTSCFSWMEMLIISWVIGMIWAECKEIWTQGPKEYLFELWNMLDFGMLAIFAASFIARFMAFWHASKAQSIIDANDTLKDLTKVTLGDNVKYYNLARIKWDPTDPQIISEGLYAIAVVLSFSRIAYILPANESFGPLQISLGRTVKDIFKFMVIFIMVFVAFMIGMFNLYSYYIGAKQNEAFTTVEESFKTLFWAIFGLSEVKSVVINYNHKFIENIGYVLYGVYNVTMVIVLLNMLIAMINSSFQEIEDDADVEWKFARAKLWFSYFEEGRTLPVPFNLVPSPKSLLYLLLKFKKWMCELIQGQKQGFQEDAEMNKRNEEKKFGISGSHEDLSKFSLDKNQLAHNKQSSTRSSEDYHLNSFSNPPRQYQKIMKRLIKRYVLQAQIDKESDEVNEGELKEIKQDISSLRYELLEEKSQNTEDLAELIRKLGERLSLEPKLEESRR

This experiment concerns the target Short transient receptor potential channel 6 (Mus musculus) (UniProt Q61143). The experiment can be described thus: mouse TRPC6 channel inhibitors, primary screen, cell-based, HEK293, membrane potential dye (AID 2553).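 As to B-score: B-score derived from integrated fluorescence ratio over the kinetic read; more negative B-score means stronger inhibition of depolarization.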 The settings on record: ACh-evoked depolarization, at 10 µM; active compounds read low.
As to `Cc1ccc2c(c1)C1CN(C)CCC1N2C(=S)Nc1ccc(OC(F)F)cc1` (stereo not given), the B-score entry was “inactive”.

In the case of `CC(C)C(=O)N1c2ccccc2NC2=C(C(=O)CCC2)C1c1ccc(N(C)C)cc1` (stereo not given), the B-score entry is “inactive”.

As to `COc1ccc(C(=O)C2CCCN(Cc3ccc4nonc4c3)C2)c(C)c1` (stereo not given), the B-score result is “inactive”.

With `COc1ccc(CNC(=O)C(=O)NCC2OCCN2C(=O)c2ccc(OC)cc2)cc1` (stereo not given), the B-score entry is “inactive”.

`COC(=O)c1ccccc1NC(=O)C1(S(=O)(=O)c2ccc(Cl)cc2)CC1`: the B-score entry is “inactive”.

Consider `CCN1CCN(c2nc(Nc3cc(OC)ccc3OC)nc(Nc3cc(OC)ccc3OC)n2)CC1`, for which the B-score was -5.02 (active).

As for `OCCC1CN(Cc2ccc3nsnc3c2)CCN1C1CCCC1` (stereo not given), the B-score is -6.69 (active).

For `CC(C)Cc1nc(N2CCOCC2)c(C#N)c2c1CCC2`, the B-score entry was “inactive”.

On to `Cc1ccc(Oc2nc(-c3ccccn3)nc3ccccc23)cc1`, for which the B-score entry is “inactive”.

With `O=C(NC(Nc1nc2ccc([N+](=O)[O-])cc2s1)(C(F)(F)F)C(F)(F)F)c1ccccc1`, the B-score was -10.2 (active).

Turning to `Cc1ccc(NC2CCCN(C(=O)CCc3cn[nH]c3)C2)cc1C` (stereo not given), the B-score entry was “inactive”.

On to `CC(=O)OC(COc1ccc(F)cc1)Cn1cnc2ccccc21` (stereo not given), for which the B-score result is “inactive”.

Regarding `O=C(NNS(=O)(=O)c1ccccc1)c1cnn(-c2ccc(Cl)cc2)c1C(F)(F)F`, the B-score entry was “inactive”.

On to `COCc1ccc(C(=O)N2CCc3c([nH]c4ccccc34)C2c2ccccn2)s1` (stereo not given), for which the B-score entry was “inactive”.

On to `COc1ccc(C2C(C(C)=O)=C(O)C(=O)N2Cc2cccnc2)cc1` (stereo not given), for which the B-score entry is “inactive”.

Regarding `CCc1nc(NCCO)c(C#N)c2c1CCCC2`, the B-score entry is “inactive”.

Turning to `CC1CC(C)CN(CCOc2cccc3ccccc23)C1` (stereo not given), the B-score entry was “inactive”.

Take `CN(C)c1cc(N)c2ccccc2n1` (tested in a mixture with another compound): the B-score was -9.26 (active).

With `COc1ccccc1Oc1ccc(N2CC(C(=O)OCC(=O)c3ccc(F)cc3)CC2=O)cc1` (stereo not given), the B-score result was “inactive”.

`CCCc1cc(=O)oc2c(C)c(OC(C)C(=O)NCC(O)c3ccccc3)ccc12` (stereo not given): the B-score result was “inactive”.

As to `O=[N+]([O-])c1ccccc1/C=C/CN1CCCC(CO)C1` (stereo not given), the B-score entry is “inactive”.

For `Cc1ccc(F)cc1NC(=O)N1CCCN(c2ccc(C(F)(F)F)cn2)CC1`, the B-score entry was “inactive”.

Consider `Fc1c(F)c(C(F)(F)F)c(F)c(F)c1N1CCN(c2ccc3nnc(C(F)(F)F)n3n2)CC1`, for which the B-score entry was “inactive”.

Regarding `Cc1ccc(-c2cc(C(=O)NC3CCN(Cc4ccccc4)CC3)c3ccccc3n2)cc1`, the B-score result was “inactive”.

As to `COc1cc([N+](=O)[O-])cc([N+](=O)[O-])c1NC(=O)N1CCOCC1`, the B-score entry was “inactive”.

Consider `COc1ccccc1C1SCCN1C(=O)c1ccc([N+](=O)[O-])cc1` (stereo not given), for which the B-score is -9.98 (active).

Regarding `CCOC(=O)N1CCC(N2Cc3cccc(C(=O)Nc4ccc(S(=O)(=O)N(CC)CC)cc4)c3C2=O)CC1`, the B-score result is “inactive”.

Take `COc1ccc2[nH]cc(CCN3C(=O)c4ccc(C(=O)O)cc4C3=O)c2c1`: the B-score entry was “inactive”.

For the compound `CCc1ccc(/C=N/NC(=O)c2ccc(OC3CCCC3)cc2)s1`, the B-score entry was “inactive”.

Regarding `CCCCCOC(=O)c1ccc(N2C(=O)C3C4C=CC(C4)C3C2=O)cc1` (stereo not given), the B-score entry was “inactive”.

Consider `Cc1cc(C)c2oc(C(=O)Nc3ccc(S(=O)(=O)Nc4nccc(C)n4)cc3)cc(=O)c2c1`, for which the B-score entry is “inactive”.

As to `Cn1c(NC(=O)c2ccc3c(c2)OCO3)cc(=O)n(C)c1=O`, the B-score entry is “inactive”.

As to `CCC(C(=O)OCCN(CC)CC)c1ccccc1` (stereo not given), the B-score entry was “inactive”.

As to `CCOc1ccccc1NC(=S)N1CCN(c2cccc(C)c2C)CC1`, the B-score entry was “inactive”.

As to `Cc1ccccc1-n1nnnc1SCCCC(=O)c1ccc(F)cc1`, the B-score result is “inactive”.

As for `COc1ccc(OC)c(CNC(=O)Cn2nc(C)c3c(C)n(-c4ccc(C)cc4)nc3c2=O)c1`, the B-score entry was “inactive”.

Take `COc1ccc(CC(=O)N[C@@H](CCSC)c2nc3ccccc3[nH]2)cc1`: the B-score result was “inactive”.

Turning to `Cc1ccc(SCC(=O)NNC(=O)c2ccc(S(C)(=O)=O)cc2)cc1`, the B-score result is “inactive”.

On to `COC(=O)c1ccc(OC(=O)c2cnccn2)cc1`, for which the B-score result was “inactive”.

For the compound `COc1ccc(NC(=O)CSc2nc(SC)ns2)c(OC)c1`, the B-score entry was “inactive”.

Consider `O=C(CN1C(=O)S/C(=C\c2ccccc2F)C1=O)NCCCn1ccnc1`, for which the B-score result was “inactive”.

As to `CCN(CCCNC(=O)c1ccc2c(c1)NC(=O)CN2C)c1cccc(C)c1`, the B-score result was “inactive”.

Turning to `CCN(CC)CCn1c2ccc(Cl)cc2c2nc(C)sc21`, the B-score is -7.92 (active).

For `CCCCC(=O)Nc1ccc(C(=O)NCCCn2ccnc2)cc1`, the B-score result was “inactive”.

Regarding `O=C(CCN1CCCO1)N1CCCC(N2CCN(c3cccc(C(F)(F)F)c3)CC2)C1` (stereo not given), the B-score result was “inactive”.

For the compound `Cc1nc(C(=O)NCc2ccccc2)sc1C1(C)CC(c2cccnc2)=NO1` (stereo not given), the B-score is -5.44 (active).

Consider `CC(NC(=S)Nc1ccc(OC(F)F)cc1)c1ccc(F)cc1` (stereo not given), for which the B-score was -5.09 (active).

As to `CC(C)c1ccc(S(=O)(=O)N2CCN(C(=O)c3ccc(N4CCCC4)c([N+](=O)[O-])c3)CC2)cc1`, the B-score entry is “inactive”.

As for `CC1CCCN(CC(=O)Nc2cc(Cl)ccc2Oc2ccccc2)C1` (stereo not given), the B-score entry is “inactive”.

As for `Cn1nc(C(F)(F)F)c(-c2ccc(F)cc2)c1NC(=O)CSCC(=O)O`, the B-score result was “inactive”.

With `COCCOC(=O)c1sc(=S)n(CCOC)c1N`, the B-score result is “inactive”.

For the compound `O=C1CC(c2ccccc2)=NN1c1ccc([N+](=O)[O-])cc1`, the B-score was -8.01 (active).

In the case of `Cc1ccc(NC(=S)N(CCCN2CCC(C)CC2)Cc2ccco2)cc1`, the B-score entry was “inactive”.

`O=C(CSc1nnc(SCc2ccc(Cl)cc2)s1)N/N=C/c1ccccc1Cl`: the B-score entry was “inactive”.

Take `CCOC(=O)N1CCN(CCC(=O)Nc2cc(OC)ccc2OC)CC1`: the B-score entry is “inactive”.

In the case of `CCN(CC)CCNc1nc(-c2ccc(OC(F)F)cc2)c(C)s1`, the B-score was -6.16 (active).

Take `O=c1c(-c2ccc(Cl)cc2)[n+]([O-])c2ccccc2n1OCc1nc2ccccc2[nH]1`: the B-score result was “inactive”.

On to `COc1nc(N=C(N)N)nc2c(C)cccc12`, for which the B-score result was “inactive”.

Consider `CC(=O)NS(=O)(=O)c1ccc(N/C(N)=N/c2nc(C)cc(C)n2)cc1`, for which the B-score result is “inactive”.

With `COc1cc2c(cc1OC)C(/C=C/c1ccco1)=NCC2`, the B-score is -5.37 (active).

Regarding `COc1ccc(Cn2c(-c3ccc(Cl)cc3)c[n+]3ccccc23)cc1`, the B-score was -7.95 (active).

Turning to `Cc1cccn2c(=O)c3cc(C#N)c(=O)n(CCCN4CCOCC4)c3nc12`, the B-score is -15.8 (active).

For the compound `Cc1ccc(S(=O)(=O)N2CCN(c3ccccc3)CC2)cc1C`, the B-score result is “inactive”.

In the case of `O=S(=O)(NCc1ccc(Cl)cc1Cl)c1cccs1`, the B-score result is “inactive”.

`COc1ccc(C(=O)Nc2nc(-c3ccc(S(=O)(=O)N4CCOCC4)cc3)cs2)cc1`: the B-score entry is “inactive”.

In the case of `CC(C)C(=O)N1CC(=O)Nc2ccc(F)cc2C1c1ccc(F)cc1` (stereo not given), the B-score entry was “inactive”.

With `NC(=O)COc1ccc(/C=N/NC(=O)C2CCCN2S(=O)(=O)c2ccc(Cl)cc2)cc1` (stereo not given), the B-score result is “inactive”.

In the case of `Cc1cccn2c(=O)c3cc(C(=O)NCCN4CCOCC4)c(=N)n(Cc4cccnc4)c3nc12`, the B-score entry was “inactive”.

Regarding `Cc1c(-c2ccccc2)n[nH]c1C(=O)N=Nc1c(O)[nH]c2ccccc12`, the B-score result is “inactive”.

Take `CN(C)CCOC(=O)C(c1ccccc1)C1(O)CCCC1` (stereo not given): the B-score is -7.55 (active).
